# Screens deposited in PubChem by The Scripps Research Institute Molecular Screening Center.
# Compounds with a hit are over-represented: about 1.9% of the library has one in this group of screens.
# MsrA inhibitor = inhibits bovine methionine sulfoxide reductase A; purified bovine MsrA, absorbance read-out; inhibition, % at 15.5 µM; 360,000 compounds, 0.75% hits; AID 651718;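 note: 0% = vehicle wells with enzyme and 100% = reference inhibitor wells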
# PLC-gamma1 inh = blocks human PLC-gamma1 enzyme activity; purified PLC-gamma1, fluorogenic substrate, fluorescence; inhibition, % at 12.2 µM; 370,000 compounds, 0.84% hits; in the data active = inhibition above about 9.5%
# Target sequence (P19174 whole entry, looked up): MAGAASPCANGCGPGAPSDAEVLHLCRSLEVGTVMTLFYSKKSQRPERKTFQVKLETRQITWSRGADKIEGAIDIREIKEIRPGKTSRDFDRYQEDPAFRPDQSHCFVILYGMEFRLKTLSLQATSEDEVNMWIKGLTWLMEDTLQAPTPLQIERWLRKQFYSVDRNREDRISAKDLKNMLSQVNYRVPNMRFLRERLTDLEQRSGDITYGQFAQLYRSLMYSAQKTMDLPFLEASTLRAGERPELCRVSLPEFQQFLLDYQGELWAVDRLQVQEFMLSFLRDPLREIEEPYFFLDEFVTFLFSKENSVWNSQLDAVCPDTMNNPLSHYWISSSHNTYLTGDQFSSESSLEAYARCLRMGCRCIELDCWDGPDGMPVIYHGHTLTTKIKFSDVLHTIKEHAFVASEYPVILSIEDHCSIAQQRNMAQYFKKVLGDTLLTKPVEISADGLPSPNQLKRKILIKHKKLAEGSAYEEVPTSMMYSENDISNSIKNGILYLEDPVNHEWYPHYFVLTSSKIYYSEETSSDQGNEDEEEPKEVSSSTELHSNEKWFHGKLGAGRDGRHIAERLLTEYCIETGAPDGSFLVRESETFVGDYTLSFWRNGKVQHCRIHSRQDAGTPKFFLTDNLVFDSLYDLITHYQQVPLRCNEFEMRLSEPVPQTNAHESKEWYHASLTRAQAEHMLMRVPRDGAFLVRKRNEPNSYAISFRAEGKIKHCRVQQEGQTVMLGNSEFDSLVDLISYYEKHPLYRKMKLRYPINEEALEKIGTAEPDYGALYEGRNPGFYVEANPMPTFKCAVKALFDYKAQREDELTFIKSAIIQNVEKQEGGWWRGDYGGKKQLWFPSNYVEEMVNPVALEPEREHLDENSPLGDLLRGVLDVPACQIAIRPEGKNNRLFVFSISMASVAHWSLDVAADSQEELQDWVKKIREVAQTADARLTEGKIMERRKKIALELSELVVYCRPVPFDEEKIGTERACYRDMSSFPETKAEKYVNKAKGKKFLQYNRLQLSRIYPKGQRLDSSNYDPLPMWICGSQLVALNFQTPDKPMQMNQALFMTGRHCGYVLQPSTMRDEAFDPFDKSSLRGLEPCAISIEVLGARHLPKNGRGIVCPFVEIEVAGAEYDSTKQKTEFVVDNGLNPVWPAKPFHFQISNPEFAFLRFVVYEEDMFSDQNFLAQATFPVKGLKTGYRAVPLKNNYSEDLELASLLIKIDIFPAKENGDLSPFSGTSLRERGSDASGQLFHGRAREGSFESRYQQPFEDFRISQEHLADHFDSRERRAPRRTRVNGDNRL
# bovine MsrA act = activates bovine MsrA enzyme; purified bovine MsrA, absorbance read-out; activation, % at 10.6 µM; 360,000 compounds, 0.3% hits; AID 602163; in the data active = activation above about 7.5%;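 note: 0% = vehicle and 100% = reference activator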
# PLC-beta3 inh = PLC-beta3 (human) inhibition, primary screen | Purified PLC-beta3, fluorogenic substrate, fluorescence | Q01970 | 370,000 compounds, 0.18% hits | AID 720704 | inhibition, % at 12.2 µM; in the data active = inhibition above about 11%;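 note: 0% = median of compound wells on plate and 100% = full blocker control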
# MsrA inh confirm = bovine MsrA inhibition, confirmed; shares compounds with MsrA inhibitor; purified bovine MsrA, absorbance read-out; inhibition, % at 15.5 µM; 2,300 compounds, 41% hits;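 note: coupled to thioredoxin reductase with NADPH and selenocystamine and DMSO as substrate; 0% = vehicle only and 100% = full effect of reference inhibitor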
# An asterisk follows results filed as active; i = inactive; / = not tested or not shown. Cut-off read from the data, not from the text of the source, unless noted: active = inhibition above about 4.5%; inactive = the rest.
SMILES,MsrA inhibitor,PLC-gamma1 inh,bovine MsrA act,PLC-beta3 inh,MsrA inh confirm
O=C(CCSc1ccc(Cl)cc1)NN=C1CCCCCC1,0.1,-7.7,-7.5,-7.2,/
NS(=O)(=O)c1ccc(CNC(=O)C2(c3ccc(Cl)cc3)CC2)cc1,1.2,4.7,-4.9,-7.4,/
COc1cc(/C=N/NC(=O)c2c(C)nnn2-c2nonc2N)ccc1O,5.0*,-22.5,-11.0,-1.6,3.6
O=[N+]([O-])c1ccc(N2CCN(S(=O)(=O)c3ccccc3)CC2)cc1NCc1cccnc1,9.1*,9.0,-6.5,8.0,1.6
CS(=O)(=O)Nc1ccc(C2=NN(C(=O)c3ccccc3)C(c3cccs3)C2)cc1 (stereo unspecified),4.8*,-11.1,-11.2,-17.7,1.5
Cn1cc([N+](=O)[O-])c(C(=O)NCc2ccco2)n1,-1.3,0.6,-9.8,-3.1,/
O=S(=O)(c1ccc(Br)cc1)N1CCCC1c1nc2ccccc2s1 (stereo unspecified),-0.3,4.7,1.3,0.2,/
O=C(COC(=O)c1cc(S(=O)(=O)NCc2ccccc2)ccc1O)c1cc2ccccc2o1,4.8*,-2.2,-2.8,-10.5,3.3
COCCn1nnnc1CN1CCC(O)(c2cccc(C(F)(F)F)c2)CC1,0.6,-2.4,-2.6,-6.1,/
CCOC(=O)Cc1csc(SCC(=O)Nc2cccc(C#N)c2)n1,-0.7,-4.2,-2.2,1.3,/
O=C(Nc1nc2ncccn2c1-c1ccccc1)C1CC1,/,i,/,i,/
O=C(N/N=C/c1ccc(O)cc1O)c1ccncc1,4.9*,-18.1,-1.2,-32.5,3.7
COc1ccc(/C=N/NC(=O)c2c(C)nc3ccc(Cl)cn23)cc1OC,6.2*,-14.6,-0.6,-27.9,5.3*
COc1cc(/C=N/NC(=O)c2cc(-c3cccs3)nc3ccccc23)ccc1O,4.9*,-71.2,-3.7,-97.0,4.0
CC(C)c1[nH]nc2c1C(c1ccc(Br)cc1)NC2=O (stereo unspecified),-0.8,2.4,/,5.8,/
COC(=O)NCc1ccc(CNC(=O)OC)cc1,-0.7,3.3,-3.5,6.1,/
O=C(/C=C/c1cccc(F)c1)c1ccc(N2CCOCC2)cc1,0.9,-9.2,-4.4,-16.0,/
COc1cccc(/C=C2/SC(=O)N(CC(=O)N3CCc4ccccc4C3)C2=O)c1OCC(=O)O,4.8*,-157.4,-6.5,-163.4,4.4
CC(C)CNC(=O)OCc1cn(Cc2cccc(F)c2F)nn1,/,-0.5,/,0.4,/
COC(=O)c1cc2c(c3c4cc(F)ccc4n(S(=O)(=O)c4ccc(C)cc4)c13)C(=O)N(C)C2,0.6,-10.9,/,-13.1,/
COc1ccc(/C=N/NC(=O)c2ccc(COc3cccc4cccnc34)cc2)cc1O,1.4,-17.5,-6.8,-27.9,/
Oc1[nH]c2ccccc2c1C1=NCCCC1,4.9*,4.8,2.4,1.4,3.6
O=c1[nH]c(=S)[nH]cc1S(=O)(=O)c1cccc(Cl)c1,5.8*,-4.5,2.9,-10.8,3.3
CN(C)c1ccc(/C=N/NC(=O)c2ccn(C)n2)cc1,6.3*,-137.4,-3.9,-137.1,4.4
Oc1ccc(/C=N/Nc2ncnc3nc[nH]c23)cc1,6.9*,-9.1,-6.5,-17.5,5.6*
SMILES,MsrA inhibitor,PLC-gamma1 inh,bovine MsrA act,PLC-beta3 inh,MsrA inh confirm
CCNC(=O)N1CCN(c2ccc(N3CCN(C(=O)NCC)[C@H](C)C3)c(C)c2)[C@@H](C)C1,-0.4,0.7,/,1.2,/
CCOC(=O)c1sc(NC(=O)CC)nc1C,-1.1,3.0,-2.3,4.7,/
CN(C)c1ccc(O)c2c1CC1CC3C(N(C)C)C(=O)C(C(N)=O)=C(O)[C@@]3(O)C(=O)C1=C2O (stereo partly specified),4.3,4.9,-0.9,2.2,/
O=S1(=O)CCN(Cc2ccc(Cl)c(Cl)c2)CC1,-0.4,-5.1,-7.5,1.4,/
Nc1ncnc(Nc2ccccc2)n1,-0.5,0.7,-0.1,0.3,/
O=C(NCC1CCCO1)c1nn2c(c1Cl)NC(c1ccc(F)cc1)CC2C(F)(F)F (stereo unspecified),0.6,-0.7,-4.2,-1.5,/
Oc1ccc(C(=Nc2ccccc2)c2ccccc2)c(O)c1,5.3*,0.6,-5.1,-2.2,0.6
O=C1CCC/C1=C/Nc1ccc(Cl)cc1,6.0*,3.7,-2.7,-4.3,4.5
O=C(Cn1nnc(-c2ccccc2)n1)N/N=C/c1cc([N+](=O)[O-])ccc1O,-0.5,-0.8,-1.1,-0.1,/
COC(=O)[C@]12C[C@H](CC(=O)N3CCN(C(=O)c4ccco4)CC3)C(=O)N(Cc3ccccc3)C1=C[C@H](C(C)(C)C)O[C@@H]2C,0.1,3.4,/,6.8,/
COC(=O)[C@]12C[C@H](CC(=O)NCc3ccc(OC)c(OC)c3)C(=O)N(CCc3ccc(OC)c(OC)c3)C1=C[C@H](COCc1ccccc1)O[C@@H]2C,/,-0.8,/,0.7,/
O=C(/C=C/c1ccccc1)NNC1=NS(=O)(=O)c2ccccc21,4.8*,1.3,-5.1,-3.7,5.5*
Cc1ccc(S(=O)(=O)CC(CN2CCOCC2)N2CCOCC2)cc1 (stereo unspecified),-0.5,3.4,-3.8,1.2,/
COc1ccccc1/C=C/C=N/NC(=O)Cc1cccn1C,5.8*,-18.3,-2.4,-27.6,4.9*
CC1(C)CC(=O)c2sc(NC(=O)C(C)(C)C)nc2C1,1.3,-0.3,-11.2,-0.4,/
O=C(/C=C/c1cccs1)c1ccc(N2CCOCC2)cc1,6.1*,-14.9,-3.7,-17.6,2.2
O=C(Nc1ccc(F)c(Cl)c1)c1cc(C2CCCCN2C(=O)c2ccccc2)on1 (stereo unspecified),2.3,2.8,0.8,1.5,/
CCOc1cc(/C=N/Nc2ncnc(Cl)c2N)ccc1O,4.9*,-5.8,-7.0,-9.6,6.0*
COc1ccc(NC(=O)OC[C@@H]2CSCCS(=O)(=O)N2)cc1,1.6,-1.4,/,0.0,/
CC(C)Cn1cnc2c(SCc3ccccc3Cl)nc(N)nc21,-0.3,2.8,-2.1,2.5,/
Cc1ccccc1N1CCN(C(=O)CN2C(=O)CC(C)(C)S(=O)(=O)c3ccccc32)CC1,/,0.7,/,0.0,/
Cc1nc2nc(-c3cccs3)[nH]c2cc1Br,7.0*,1.8,0.7,-13.2,4.4
C/C(=N\NC(N)=S)c1ccc(Cl)s1,5.7*,1.7,-3.6,-0.3,4.8*
COC(=O)c1ccccc1NC1=C/C(=N\S(=O)(=O)c2ccc(C(=O)O)cc2)c2ccccc2C1=O,/,/,-2.7,/,/
CSc1ccc(/C=N/NC(=O)c2cccc(O)c2)cc1,4.8*,-49.9,-3.0,-53.7,5.6*
N#C/C(=N/Nc1ccc(S(=O)(=O)N2CCOCC2)cc1)C(N)=O,6.6*,2.9,-3.7,2.4,3.4
COc1ccc2nc(C)cc(N/N=C/c3ccc(F)cc3)c2c1,42.0*,-15.9,-7.2,-20.7,53.8*
O=C(O)c1cccc(Cn2c(Cl)c(/C=N/NC(=O)c3cc4ccccc4cc3O)sc2=O)c1,4.9*,-28.6,-6.3,-51.4,5.6*
